Screening data as filed in PubChem.
CCT modulator = modulators of cytosolic chaperonin (CCT/TRiC) activity | AID 651819 | hit rate 0.3% among 360,000 | purified chaperonin ATPase assay, HTRF ADP detection, 30 min | activity change, % (test concentration not listed), hits read low; in the data active means activity change below about -30%
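Nucleotide hydrolysis assay: TRiC at 20–40 nM final (set by batch activity) with 10 uM ATP, 30 min at 37 °C, in presence of 76 uM compound. Detection by competitive ADP HTRF, 30 min ambient.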
MmCpn inh = blocks the Methanococcus maripaludis chaperonin Mm-Cpn; purified Mm-Cpn ATPase, ADP Transcreener TR-FRET; Potency, µM (titrated, usually from 76.9 µM), for the others: at the top dose activity, negative = inhibition, most hits filed as inhibitors; hit rate 0.031% among 330,000; AID 504842; further: potency means the concentration at half of the fitted maximal effect; nearly all actives have a fitted effect of over 80% in size
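TR-FRET (320 nm excitation; 590 and 665 nm emission) reports ADP made from 10 uM ATP by 25 nM enzyme; compounds were preincubated 10 min, reaction run 30 min, both at 37°C.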
PLK1 PBD block = blocks phosphopeptide binding to human PLK1 polo-box domain; P53350; Plk1 PBD binding of FITC phosphopeptide, fluorescence polarization; Potency, µM, for the others: max response, negative = inhibition, usual class: inhibitors; hit rate 2.8% among 360,000; further: potency means the concentration at half of the fitted maximal effect; series mostly up to about 57 µM; nearly all actives have a fitted effect of over 65% in size
Sfp inh = inhibitors of Bacillus subtilis Sfp phosphopantetheinyl transferase | Q9F4F7 | Biochemical Sfp PPTase activity, qHTS | Potency, µM, for the others: largest response in the series, negative = inhibition, most hits filed as inhibitors | hit rate 3.5% among 310,000 | AID 1490;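 further: the enzyme is Sfp with the accession as filed and its product quenches rhodamine fluorescence; potency means the concentration at half of the fitted maximal effect; 0% = enzyme reaction without inhibitor and -100% = no enzyme wells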
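With Hepes-Na pH 7.6 buffer containing 10 mM MgCl2, Sfp (15 nM) modified BHQ-2-YbbR (12.5 uM) using rhodamine-CoA (5 uM). Two reads 30 minutes apart at 525/598 nm yielded each well's rate.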
VDR inhibitor = inhibitors of human vitamin D receptor; VDR-SRC2-3 peptide fluorescence polarization, 2 h; hit rate 0.93% among 400,000; P11473; Potency, µM, without a hit: max response, negative = inhibition, usual class: inhibitors; further: potency means the concentration at half of the fitted maximal effect
Target sequence (P11473 whole entry, looked up): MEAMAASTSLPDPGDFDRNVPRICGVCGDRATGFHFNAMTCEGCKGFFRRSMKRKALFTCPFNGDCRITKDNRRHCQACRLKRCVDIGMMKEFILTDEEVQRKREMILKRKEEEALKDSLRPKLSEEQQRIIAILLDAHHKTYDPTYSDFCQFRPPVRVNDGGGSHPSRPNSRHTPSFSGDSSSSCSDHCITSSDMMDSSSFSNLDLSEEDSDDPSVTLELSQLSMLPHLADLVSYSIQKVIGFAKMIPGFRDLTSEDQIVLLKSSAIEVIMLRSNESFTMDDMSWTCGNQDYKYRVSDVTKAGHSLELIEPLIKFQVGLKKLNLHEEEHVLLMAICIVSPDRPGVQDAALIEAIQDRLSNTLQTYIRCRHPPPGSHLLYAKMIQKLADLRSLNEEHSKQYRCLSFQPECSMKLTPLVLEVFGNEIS
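Measured by FP: displacement of SRC2-3 coactivator peptide from VDR by library compounds, following a two-hour ambient incubation.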
G9a inh = inhibitors of human histone lysine methyltransferase G9a; Q96KQ7; G9a H3K9 monomethylation, AlphaScreen, 2 h; Potency, µM (series often up to 102 µM), without a hit: at the highest dose activity, negative = inhibition, actives largely listed as inhibitors; hit rate 8.8% among 350,000; AID 504332; further: potency means the concentration at half of the fitted maximal effect; nearly all actives have a fitted effect of over 75% in size
Target sequence (Q96KQ7 913-1193 limits assumed): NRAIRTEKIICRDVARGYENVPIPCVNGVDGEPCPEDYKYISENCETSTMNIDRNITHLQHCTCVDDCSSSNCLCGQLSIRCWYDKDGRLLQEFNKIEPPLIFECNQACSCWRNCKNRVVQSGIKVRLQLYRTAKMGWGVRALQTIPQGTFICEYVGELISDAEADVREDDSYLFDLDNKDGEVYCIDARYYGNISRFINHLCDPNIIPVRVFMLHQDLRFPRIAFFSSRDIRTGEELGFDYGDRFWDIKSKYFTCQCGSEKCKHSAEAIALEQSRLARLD
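AlphaScreen detection with an anti-monomethyl H3K9 antibody quantified product after a 2 h room-temperature reaction containing 500 nM biotinylated H3K9 peptide, 20 µM SAM and 20 nM enzyme, which had been preincubated 15 min with compound.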
Numbers without * were called inactive; ? = inconclusive; . = no result shown; [ ] = another dose, or the depositor's remark. This is a sample that favours compounds with a hit; in the whole collection about 10% have one here. Unless noted, the call rests on the fitted dose curve; in most records, active means well fitted curve in the direction sought with a large enough effect; inconclusive means small, poorly fitted or top-dose-only effect, or another doubt; inactive means no such curve, though single readings can be large; an effect the other way counts as inactive or inconclusive. Unless noted, on the % scale 0 is the no-effect control and ±100 the full control effect.

SMILES	CCT modulator	MmCpn inh	PLK1 PBD block	Sfp inh	VDR inhibitor	G9a inh
COc1ccccc1CNC(=O)C1CCN(S(=O)(=O)c2ccc3[nH]c(=O)ccc3c2)CC1	.	.	.	.	2.6%	-1.9%[59 µM]
COc1cccc(/C=C2\SC(=S)N(CC3CCCO3)C2=O)c1 (stereo not drawn)	-6.0	1.1%	-7.8%	-6.9%	-14.4%	28.2µM*
CC(C)C1Cc2c(sc3c2c(=O)n(-c2ccccc2)c2n[nH]c(=S)n32)CO1 (stereo not drawn)	-0.3	-2.0%	-21.7%	-12.8%	-16.3%	1.26µM*
CC1CC(C)CN(c2oc(Cc3ccccc3)nc2C#N)C1 (stereo not drawn)	2.0	1.4%	1.2%	-0.6%	-7.3%	11.2µM*
Cc1nn2c(-c3cccc(NC(=O)c4ccc(Cl)cc4)c3)nnc2c2ccccc12	.	.	.	.	-4.0%	-33.5%[59 µM]
CCOc1ccccc1Nc1sc(C(=O)c2ccc(Cl)cc2)c(N)c1C(=O)NCCc1ccccc1	.	.	.	.	7.7%	-37.8%[59 µM]
COc1cc(NC(=S)N2CCN(c3ccccn3)CC2)c(OC)cc1Cl	-3.4	-0.2%	23.8µM*	10.0%	?	15.8µM*
C/C(=C(/CCO)SS/C(CCO)=C(\C)N(C=O)Cc1cnc(C)nc1N)N(C=O)Cc1cnc(C)nc1N	.	.	.	-3.8%	31.6µM*	-27.4%[12.7 µM]
O=C(NNS(=O)(=O)c1cccc(Cl)c1Cl)c1cccc(S(=O)(=O)N2CCOCC2)c1	0.4	2.8%	-3.4%	-12.0%	-3.8%	31.6µM*
Cc1cc(NC(=O)CSc2nc(-c3cccc(F)c3)nc3c2c(=O)n(C)c(=O)n3C)no1	.	.	.	.	0.2%	3.4%[59 µM]
Cc1nn(CC(=O)N2CCN(c3ccccc3)CC2)c(=O)c2cc3sccc3n12	.	.	.	.	-15.2%	11.2%[59 µM]
CCOC(=O)C(=NC1CCS(=O)(=O)C1)NNc1ccccc1Cl (stereo not drawn)	-3.6	-0.7%	26.7µM*	?	-25.7%	?
CCCC(=O)Nc1ccc(Cl)c(NC(=S)NC(=O)c2ccco2)c1	0.0	1.2%	-12.3%	2.9%	-1.4%	50.1µM*
CC1=C(C(=O)OC(C)C)C(c2ccc(N(C)C)cc2)C2=C(CC(C)(C)CC2=O)N1 (stereo not drawn)	-3.2	0.1%	-6.9%	-8.3%	-2.9%	?
Cc1nnc(N2CCN(c3cccc(C(F)(F)F)c3)CC2)c2c1nnn2Cc1ccccc1	.	.	.	.	4.1%	8.4%[59 µM]
CCOC(=O)c1c(-c2ccc(Br)cc2)csc1NC(=O)c1ccc(C(C)(C)C)cc1	.	.	.	.	-12.8%	-1.4%[59 µM]
S=C(NCc1cccnc1)Nc1cccc2ccccc12	1.9	-1.6%	-10.8%	-0.5%	-16.4%	-8.0%[59 µM]
COc1ccc(S(=O)(=O)CCC(=O)NC2CCCCC2)cc1	-0.1	-0.5%	29.9µM*	11.5%	-8.6%	11.2%[12.7 µM]
CCc1cc(=O)oc2cc3occ(-c4ccc(OC)c(F)c4)c3cc12	-4.4	-3.6%	-5.0%	20µM*	-20.3%	-1.2%[59 µM]
COc1ccc(NC(=O)CSc2nnc(Cc3cccn3C)n2-c2ccc(OC)cc2)cc1	1.6	-2.7%	-3.7%	4.4%	8.4%	44.7µM*
CCC(=O)N1CCc2cc(S(=O)(=O)CCC(=O)Nc3ccc(OC)cc3)ccc21	1.0	0.1%	2.9%	8.5%	-10.6%	.
CCc1ccc(C2C(C#N)=C(N)SC(N)=C2C#N)s1	-7.9	35.5µM*	?	-9.9%	?	39.8µM*
CCN(CC)CCNC(=S)Nc1ccc2nc(N3CCCC3)cc(C)c2c1	0.4	-1.3%	-11.3%	?	18.2%	44.7µM*
CCOc1ccc(N(CC(=O)NC2CCCCC2)C(=O)Cn2nnc(-c3ccc(C)o3)n2)cc1	-2.4	-0.5%	1.4%	-2.2%	-5.8%	44.7µM*
COc1ccc(-c2onc(C)c2C)cc1S(=O)(=O)Nc1cccc(C#N)c1	.	.	.	.	8.4%	-2.9%[59 µM]
SMILES	CCT modulator	MmCpn inh	PLK1 PBD block	Sfp inh	VDR inhibitor	G9a inh
COc1ccc(CNC(=S)Nc2ccc3nc(N4CCOCC4)cc(C)c3c2)cc1	0.6	0.7%	-15.6%	10.7%	-11.7%	-50.9%
CCC1=NN2C(=N)/C(=C\c3cccn3-c3c(C)cccc3C)C(=O)N=C2S1	-1.4	-3.2%	?	56.2µM*	12.3%	?
Cc1ccc(NC2CCCN(C(=O)c3nonc3C)C2)cc1C (stereo not drawn)	0.0	.	-10.5%	.	.	.
O=C(CNCCC1=CCCCC1)Nc1ccc(N2CCCCCC2)cc1	-0.9	-1.6%	-5.1%	15.8µM*	-3.2%	?
Cc1ccc(NC(=O)CSc2cc(=O)n(C)c3ccc(Cl)cc23)c(Br)c1	.	.	.	.	-0.6%	6.0%[59 µM]
CC1=CC(C)(C)NC(=S)N1c1cc(C)cc(C)c1	-0.8	-0.1%	9.0%	12.4%	-9.3%	-7.0%[59 µM]
O=C(O)CCc1ccc(-c2ccc(Br)cc2)o1	-0.6	-12.3%	?	17.8µM*	?	15.8µM*
NC(=O)c1ccc(SCC(=O)OCC(=O)N2CCN(C(=O)c3ccco3)CC2)c([N+](=O)[O-])c1	-0.6	0.4%	-19.6%	.	-1.1%	56.2µM*
O=C(CCCCCn1c(=O)c2sccc2n(CC(=O)Nc2cccc(Cl)c2)c1=O)NCc1ccc2c(c1)OCO2	.	.	.	.	26.2%	-40.8%[59 µM]
O=C(/C=C/c1ccc([N+](=O)[O-])cc1)NCCc1ccccc1	-0.9	-0.9%	16.8µM*	-4.4%	?	?
CCOc1cc(/C=N\NC(=O)CN2CCOCC2)ccc1OCc1ccc(F)cc1	-1.5	0.3%	-7.5%	19.2%	2.2%	17.6%[59 µM]
O=C(CCCCC(=O)NNC(=O)COc1ccccc1)NNC(=O)COc1ccccc1	-3.7	2.3%	-22.6%	-28.2%	10.2%	35.5µM*
CCOc1cc(C(=O)OCC(=O)c2c(N)n(C)c(=O)n(C)c2=O)cc(OCC)c1OCC	1.8	1.4%	1.5%	-3.7%	5.5%	-7.0%[59 µM]
Cc1ccccc1OCc1n[nH]c(=S)n1Cc1ccccc1	-6.3	-3.2%	-19.8%	15.5%	-12.6%	8.91µM*
Cc1cc(NS(=O)(=O)c2ccc(NC(=O)CSc3nc4ncc(Cl)cc4[nH]3)cc2)nc(C)n1	0.8	-0.1%	-14.0%	24.4%	-17.3%	44.7µM*
COc1ccc(NC(=O)c2c(C)oc3ccc(O)c(CN4CCN(Cc5ccccc5)CC4)c23)cc1Cl	.	.	.	.	13.6%	?
CCOC(=O)c1c(C)oc2c1cc(NS(=O)(=O)c1ccc(C(=O)O)cc1)c1ccccc12	-0.8	1.4%	26.7µM*	56.2µM*	-1.9%	35.5µM*
COc1ccc(NC2CCCN(C(=O)c3cccs3)C2)cc1 (stereo not drawn)	-0.1	-22.5%	-8.4%	11.4%	-6.6%	50.1µM*
COc1cc(CN2CCN(Cc3cccc(OC)c3OC)CC2)cc(OC)c1	-0.8	-2.0%	-2.1%	?	11.0%	44.7µM*
